Measured values as given in PubChem BioAssay (NCI).
About 83,000 compounds went through this panel and 20% of them were active in at least one assay; those are over-represented in the sample as a whole.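 Cell lines were cultured in 96-well plates, exposed to a single compound concentration, and assessed for percent growth 48 hours later.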 Values without a mark were called inactive. Calls of active or inactive are those of the source. How the source made its calls: active means growth percent below 10; inactive means the rest.

Key:
Test in all cases: NCI-60 one-dose screen, 48 h (100 = growth as untreated, 0 = no growth, -100 = all killed)
Conditions in all cases: 10 µM unless noted
[1] = test system: HCT-15 colon
[2] = test system: HT29 colon
[3] = test system: SNB-75 CNS
[4] = test system: SNB-19 CNS
[5] = test system: U251 CNS
[6] = test system: PC-3 prostate
[7] = test system: SK-MEL-5 melanoma
[8] = test system: UACC-62 melanoma
[9] = test system: LOX IMVI melanoma
[10] = test system: SK-MEL-28 melanoma
[11] = test system: SK-MEL-2 melanoma
[12] = test system: SN12C renal
[13] = test system: UO-31 renal
[14] = test system: ACHN renal
[15] = test system: CAKI-1 renal
[16] = test system: A498 renal
[17] = test system: CCRF-CEM leukemia
[18] = test system: MOLT-4 leukemia
[19] = test system: TK-10 renal
[20] = test system: EKVX NSCLC

COc1ccccc1CNCCCN1C(=O)c2ccc3c4c(ccc(c24)C1=O)C(=O)N(CCCNCCCCNCCCCN)C3=O
growth [1]: 30.6%
growth [2]: 1.62% (active)
growth [3]: -37.8% (active)
growth [4]: 4.86% (active)
growth [5]: 0.458% (active)
growth [6]: -12.5% (active)
growth [7]: -85% (active)
growth [8]: -75% (active)
growth [9]: -3.52% (active)
growth [10]: -13.9% (active)
growth [11]: -55.8% (active)
growth [12]: 6.05% (active)
growth [13]: 8.57% (active)
growth [14]: 17.2%
growth [15]: 64%
growth [16]: 9.03% (active)
growth [17]: 13.8%
growth [18]: 11.3%

Cc1ccc(C(=O)c2sc3nc4c(cc3c2N)CCCC4)c(C)c1
growth [1]: 29.8%
growth [2]: 9.13% (active)
growth [3]: -14.3% (active)
growth [4]: 51.5%
growth [5]: 21.2%
growth [6]: 5.81% (active)
growth [7]: 24.6%
growth [8]: 24.3%
growth [9]: 30.6%
growth [10]: 55%
growth [11]: -13.7% (active)
growth [12]: 44.1%
growth [13]: 30.8%
growth [14]: 46.4%
growth [15]: 7.6% (active)
growth [16]: -10.8% (active)
growth [17]: 6.69% (active)
growth [18]: 21.8%

O=S(=O)(O)CCl
growth [1]: 96.3%
growth [2]: 95.9%
growth [3]: 86.1%
growth [4]: 106%
growth [5]: 97.1%
growth [6]: 91.6%
growth [7]: 103%
growth [8]: 100%
growth [10]: 102%
growth [11]: 104%
growth [12]: 98.8%
growth [13]: 91.6%
growth [19]: 92%
growth [14]: 103%
growth [15]: 103%
growth [16]: 111%
growth [18]: 99.4%

O=C1CCCCC=C1C[N+](=O)[O-]
growth [1]: 75.2%
growth [2]: 83.3%
growth [3]: 105%
growth [4]: 97.5%
growth [5]: 88.4%
growth [6]: 85.5%
growth [7]: 71.9%
growth [8]: 91.8%
growth [10]: 89.2%
growth [11]: 102%
growth [20]: 103%
growth [12]: 95.7%
growth [13]: 53.5%
growth [19]: 107%
growth [14]: 75.8%
growth [15]: 76%
growth [16]: 117%
growth [17]: 54.2%
growth [18]: 42.5%

COc1ccc(/C(=N\O)c2cc(OC)c(OC)c(OC)c2)c(OC)c1N
growth [1]: 11.3%
growth [2]: 4.28% (active)
growth [3]: -8.55% (active)
growth [4]: 32.8%
growth [5]: 18.3%
growth [6]: 20.9%
growth [7]: 11.3%
growth [8]: 30%
growth [10]: 59.3%
growth [11]: 35.1%
growth [20]: 47.3%
growth [12]: 44.4%
growth [13]: 50.3%
growth [19]: 9.72% (active)
growth [14]: 40.5%
growth [15]: 28.1%
growth [17]: 12.6%
growth [18]: 24.1%

O=c1oc2c([nH]c3ccc4ccccc4c32)c2ccccc12
growth [1]: 105%
growth [2]: 111%
growth [3]: 126%
growth [4]: 108%
growth [5]: 100%
growth [6]: 97.7%
growth [7]: 85.5%
growth [8]: 93.8%
growth [10]: 134%
growth [11]: 107%
growth [20]: 85.4%
growth [12]: 106%
growth [13]: 128%
growth [19]: 127%
growth [14]: 110%
growth [15]: 109%
growth [17]: 97.6%
growth [18]: 85.2%

COc1ccc(/C=C/C(=O)c2cc(OC)c(OC)c(OC)c2)cc1OCc1cn(Cc2ccc(F)cc2)nn1
growth [1]: 23.8%
growth [2]: 4.82% (active)
growth [3]: 27.5%
growth [4]: 78.4%
growth [5]: 19.3%
growth [6]: 35.1%
growth [7]: 80.8%
growth [8]: 64.4%
growth [9]: 13.3%
growth [10]: 87.3%
growth [11]: 90%
growth [12]: 29.2%
growth [13]: 30.8%
growth [14]: 57.9%
growth [15]: 4.33% (active)
growth [17]: 0.459% (active)
growth [18]: 58.1%

COc1ccc(OC)c(NC(=O)c2cc(S(=O)(=O)N3CCc4ccccc43)ccc2OC)c1
growth [1]: 107%
growth [2]: 76.7%
growth [3]: 85.1%
growth [4]: 75.9%
growth [5]: 92.1%
growth [6]: 88.5%
growth [7]: 67.6%
growth [8]: 79.2%
growth [10]: 131%
growth [11]: 36.4%
growth [20]: 94.9%
growth [12]: 95%
growth [13]: 42.2%
growth [19]: 91.9%
growth [14]: 93.3%
growth [15]: 107%
growth [16]: 69.8%
growth [17]: 107%
growth [18]: 106%

COC(=O)c1cc(-c2cccs2)c(C#N)c(N)c1C#N
growth [1]: 101%
growth [2]: 106%
growth [3]: 83.4%
growth [4]: 97.1%
growth [5]: 95.5%
growth [6]: 95.5%
growth [7]: 102%
growth [8]: 99.3%
growth [10]: 114%
growth [11]: 112%
growth [12]: 102%
growth [13]: 92.7%
growth [19]: 116%
growth [14]: 107%
growth [16]: 104%
growth [17]: 92.5%
growth [18]: 98.1%

CC/C=C\C/C=C\C[C@H](O)C/C=C1/C(=O)C=C[C@H]1C/C=C\CCC(=O)OC
growth [1]: -13.3% [8.25 µM] (active)
growth [2]: 2.84% [8.25 µM] (active)
growth [3]: 75.2% [8.25 µM]
growth [4]: 62.4% [8.25 µM]
growth [5]: 15% [8.25 µM]
growth [6]: 20.1% [8.25 µM]
growth [7]: 24.5% [8.25 µM]
growth [8]: 4.47% [8.25 µM] (active)
growth [10]: 22.5% [8.25 µM]
growth [11]: 65.6% [8.25 µM]
growth [12]: 1.16% [8.25 µM] (active)
growth [13]: 48.1% [8.25 µM]
growth [19]: 58.7% [8.25 µM]
growth [14]: 26.9% [8.25 µM]
growth [15]: 55.3% [8.25 µM]
growth [17]: -1.3% [8.25 µM] (active)
growth [18]: 32.7% [8.25 µM]

Nc1c(C(=O)c2ccc(F)cc2)sc2nc3c(cc12)CCCC3
growth [1]: 58.4%
growth [2]: 66%
growth [3]: 85.8%
growth [4]: 95.4%
growth [5]: 79.4%
growth [6]: 80.7%
growth [7]: 89.2%
growth [8]: 75%
growth [9]: 75.8%
growth [10]: 76.8%
growth [11]: 67.7%
growth [12]: 82.5%
growth [13]: 75.3%
growth [14]: 96.6%
growth [15]: 84.6%
growth [16]: 56.2%
growth [17]: 77.9%
growth [18]: 66.6%

COc1ccc(NC(=O)CSc2nc3ccccc3c(=O)n2-c2ccccc2C(F)(F)F)c(OC)c1OC
growth [1]: 105%
growth [2]: 104%
growth [3]: 83.9%
growth [4]: 88.8%
growth [5]: 95.7%
growth [6]: 100%
growth [7]: 98.2%
growth [8]: 87.5%
growth [9]: 98.9%
growth [10]: 106%
growth [11]: 121%
growth [12]: 93%
growth [13]: 91.9%
growth [14]: 99.2%
growth [15]: 98.4%
growth [16]: 74.8%
growth [17]: 101%
growth [18]: 107%

O=C(CC(O)c1ccncc1)c1ccccc1 (stereo unspecified)
growth [1]: 36.4%
growth [2]: 32.7%
growth [3]: -5.32% (active)
growth [4]: 68.2%
growth [5]: 73.4%
growth [6]: -17.2% (active)
growth [7]: 88.3%
growth [8]: 89.3%
growth [10]: 105%
growth [11]: 57.1%
growth [12]: -22.2% (active)
growth [13]: 49.7%
growth [19]: -30.8% (active)
growth [14]: -28.5% (active)
growth [15]: 86.2%
growth [16]: 62.4%
growth [17]: 99.9%
growth [18]: 90.9%

COc1ccc(-c2nnc(COc3ccc(NC(=O)Nc4ccc(Cl)c(C(F)(F)F)c4)cc3F)o2)cc1
growth [1]: 8.08% (active)
growth [2]: 9.28% (active)
growth [3]: 15.6%
growth [4]: 21.7%
growth [5]: -26.6% (active)
growth [6]: -8.78% (active)
growth [7]: 12.3%
growth [8]: 19.2%
growth [10]: 1.13% (active)
growth [11]: -7.3% (active)
growth [12]: 21.2%
growth [13]: 2.2% (active)
growth [19]: 35%
growth [14]: -23.2% (active)
growth [15]: 4.77% (active)
growth [17]: 0.195% (active)
growth [18]: 2.69% (active)

COc1ccc(Cn2c(SC)nc(=O)n(Cc3ccc(Cl)cc3)c2=O)cc1
growth [1]: 98.5%
growth [2]: 121%
growth [3]: 80.7%
growth [4]: 97%
growth [5]: 93.2%
growth [6]: 90.1%
growth [7]: 107%
growth [8]: 87.7%
growth [9]: 87.5%
growth [10]: 102%
growth [11]: 102%
growth [12]: 93.5%
growth [13]: 68.3%
growth [14]: 96.3%
growth [15]: 70.5%
growth [16]: 88.9%
growth [17]: 97.7%
growth [18]: 95%

COc1ccc(C(=O)/C=C/c2ccc(/C=C/c3cc(OC)c(OC)c(OC)c3)cc2)cc1
growth [1]: 33.6%
growth [2]: 36.2%
growth [3]: 59.8%
growth [4]: 74.4%
growth [5]: 36.3%
growth [6]: 52.2%
growth [7]: 62%
growth [8]: 53.7%
growth [9]: 24.7%
growth [10]: 84.7%
growth [11]: 65.1%
growth [12]: 56.7%
growth [13]: 40.6%
growth [14]: 68.1%
growth [15]: 74.4%
growth [17]: 19.6%
growth [18]: 9.62% (active)

CC(=O)Nc1nc(C(=O)N2N=C(C)/C(=C/c3cccs3)C2=O)cs1
growth [1]: 93.1%
growth [2]: 96.5%
growth [3]: 92%
growth [4]: 102%
growth [5]: 99.4%
growth [6]: 102%
growth [7]: 109%
growth [8]: 113%
growth [10]: 111%
growth [11]: 98.4%
growth [12]: 110%
growth [13]: 84%
growth [19]: 107%
growth [14]: 113%
growth [15]: 98.6%
growth [16]: 115%
growth [17]: 92.4%
